# According to PubChem BioAssay (NCI):
# This is part of a sample that, as a whole, favours compounds with a hit. Of some 79,000 tested, about 15% had one in any assay. Unmarked numbers belong to inactive results. The source made the active and inactive calls. Cut-off read from the data, not from the text of the source: active = growth inhibition above about 70%; inactive = the rest.
# How the values were obtained:
# [1] = NCI Yeast Anticancer Drug Screen. Data for the rad52 strain (AID 147);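 note: 0% = growth of vehicle-treated control cultures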; conditions: S. cerevisiae rad52 mutant growth inhibition, active compounds read high
# Outline: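 Yeast strain carrying a DNA damage repair alteration was exposed to test compounds. Growth inhibition was measured relative to vehicle-treated controls.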
# [2] = NCI Yeast Anticancer Drug Screen. Data for the wt1 strain (AID 149);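 note: 0% = growth of vehicle-treated wt1 cultures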; conditions: S. cerevisiae wt1 strain (SPY 50644) growth inhibition, active compounds read high
# Outline: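 Growth inhibition read against vehicle controls after compound exposure of the wt1 yeast strain.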
# [3] = NCI Yeast Anticancer Drug Screen. Data for the rad50EPP+ strain (AID 151);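 note: 0% = growth of vehicle-treated control cultures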; conditions: S. cerevisiae rad50 mutant strain, active compounds read high
# Outline: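 Yeast strain carrying rad50 alteration (rad50EPP+) exposed to compounds; growth inhibition measured relative to vehicle-treated controls.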
# [4] = NCI Yeast Anticancer Drug Screen. Data for the rad50 strain (AID 155);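 note: 0% = growth of vehicle-only cultures of the same strain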; conditions: S. cerevisiae rad50 strain growth inhibition, active compounds read high
# Outline: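 Readout: growth inhibition relative to vehicle-treated cultures. Compound exposure was carried out in a genetically defined yeast strain deficient in DNA damage repair.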
# [5] = NCI Yeast Anticancer Drug Screen. Data for the mec2-1 strain (AID 157); conditions: S. cerevisiae mec2-1 strain, active compounds read high
# Outline: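 mec2-1 yeast strain, carrying an alteration in DNA damage repair or cell cycle control, was exposed to compounds; growth inhibition was measured relative to vehicle-treated controls.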
# [6] = NCI Yeast Anticancer Drug Screen. Data for the rad14 strain (AID 159);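 note: 0% = growth of vehicle-treated control cultures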; conditions: S. cerevisiae rad14 strain growth inhibition, active compounds read high
# Outline: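 Growth inhibition vs vehicle controls; genetically altered yeast strain (DNA damage repair defect) treated with test compounds.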
# [7] = NCI Yeast Anticancer Drug Screen. Data for the sgs1 mgt1 strain (AID 161);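 note: 0% = growth of cultures given vehicle only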; conditions: S. cerevisiae sgs1 mgt1 strain, active compounds read high
# Outline: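 Yeast cells carrying a defined DNA-repair defect were exposed to test compounds. Growth inhibition was measured relative to vehicle-treated controls.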
# [8] = NCI Yeast Anticancer Drug Screen. Data for the CLN2oe strain (AID 163);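 note: 0% = growth of vehicle-only control cultures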; conditions: S. cerevisiae CLN2oe strain, active compounds read high
# Outline: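 Yeast cells carrying a defined cell-cycle control alteration were exposed to test compounds. Growth inhibition was scored against vehicle-treated control cultures.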
# [9] = NCI Yeast Anticancer Drug Screen. Data for the cln2 rad14 strain (AID 165);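 note: 0% = growth equal to vehicle treated cultures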; conditions: S. cerevisiae cln2 rad14 strain, active compounds read high
# Outline: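 Yeast carrying cln2 and rad14 alterations (cell cycle control and DNA damage repair) were exposed to compounds. Growth inhibition was measured against vehicle-treated controls.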
# [10] = NCI Yeast Anticancer Drug Screen. Data for the bub3 strain (AID 167); conditions: S. cerevisiae bub3 mutant strain, active compounds read high
# Outline: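 Readout: yeast growth inhibition, expressed relative to vehicle-only wells. The test organism is a mutant strain from a panel with lesions in DNA repair or checkpoint genes.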
# [11] = NCI Yeast Anticancer Drug Screen. Data for the wt2 strain (AID 169);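 note: 0% = growth of vehicle-treated yeast cultures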; conditions: S. cerevisiae wt2 strain growth inhibition, active compounds read high
# Outline: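 Yeast cells were exposed to test compounds, and growth inhibition was measured relative to vehicle-treated controls.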
# [12] = NCI Yeast Anticancer Drug Screen. Data for the mlh1 strain (AID 171);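 note: 0% = growth of vehicle-treated control cultures of the same strain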; conditions: S. cerevisiae mlh1 strain growth inhibition, active compounds read high
# Outline: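 Yeast carrying a defined genetic alteration in DNA damage repair or cell cycle control were exposed to test compounds. Growth inhibition was measured relative to vehicle-treated controls.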
# [13] = NCI Yeast Anticancer Drug Screen. Data for the sgs1 strain (AID 173);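 note: 0% = growth of vehicle-only control cultures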; conditions: S. cerevisiae sgs1 mutant, active compounds read high
# Outline: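 Yeast mutant strains carrying defined defects in DNA damage repair or cell cycle control were exposed to test compounds. Growth inhibition was scored against vehicle-treated controls.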
# [14] = NCI Yeast Anticancer Drug Screen. Data for the mlh1 rad18 strain (AID 175); conditions: S. cerevisiae mlh1 rad18 strain growth inhibition, active compounds read high
# Outline: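 Growth inhibition of the yeast strain was measured after compound exposure and expressed relative to vehicle-treated controls. The strain carries defined defects in DNA damage repair.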
# [15] = NCI Yeast Anticancer Drug Screen. Data for the rad18 strain (AID 177); conditions: S. cerevisiae rad18 mutant growth inhibition, active compounds read high
# Outline: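 Yeast carrying a defined DNA damage repair alteration were exposed to compounds. Growth inhibition was expressed relative to vehicle-treated controls.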
# [16] = at 5.0 µM (retest, dose inferred, filed as 0.5)
# [17] = at 50.0 µM (retest, dose inferred, filed as 5.0)
smiles,measurement,setting,value
Cc1ccc(S(=O)(=O)N(C)c2ccc(Cl)cc2C2=NCCc3ccccc32)cc1,growth inhibition,[1]; at 1.2 µM,2%
same,growth inhibition,[1]; at 3.7 µM,-8%
same,growth inhibition,[1]; at 11.0 µM,-6%
same,growth inhibition,[1]; at 33.0 µM,3%
same,growth inhibition,[1]; at 100.0 µM,95% (active)
same,growth inhibition,[2]; at 1.2 µM,-2%
same,growth inhibition,[2]; at 3.7 µM,-19%
same,growth inhibition,[2]; at 11.0 µM,-12%
same,growth inhibition,[2]; at 33.0 µM,-6%
same,growth inhibition,[2]; at 100.0 µM,95% (active)
same,growth inhibition,[3]; at 1.2 µM,-8%
same,growth inhibition,[3]; at 3.7 µM,-9%
same,growth inhibition,[3]; at 11.0 µM,-14%
same,growth inhibition,[3]; at 33.0 µM,-9%
same,growth inhibition,[3]; at 100.0 µM,-8%
same,growth inhibition,[4]; at 1.2 µM,0%
same,growth inhibition,[4]; at 3.7 µM,5%
same,growth inhibition,[4]; [16],47%
same,growth inhibition,[4]; at 11.0 µM,11%
same,growth inhibition,[4]; at 33.0 µM,3%
same,growth inhibition,[4]; [17],56%
same,growth inhibition,[4]; at 50.0 µM,89% (active)
same,growth inhibition,[4]; at 100.0 µM,94% (active)
same,growth inhibition,[5]; at 1.2 µM,-7%
same,growth inhibition,[5]; at 3.7 µM,-26%
same,growth inhibition,[5]; [16],39%
same,growth inhibition,[5]; at 11.0 µM,-18%
same,growth inhibition,[5]; at 33.0 µM,-3%
same,growth inhibition,[5]; [17],61%
same,growth inhibition,[5]; at 50.0 µM,91.7% (active)
same,growth inhibition,[5]; at 100.0 µM,95% (active)
same,growth inhibition,[6]; at 1.2 µM,-23%
same,growth inhibition,[6]; at 3.7 µM,-40%
same,growth inhibition,[6]; at 11.0 µM,-28%
same,growth inhibition,[6]; at 33.0 µM,-15%
same,growth inhibition,[6]; at 100.0 µM,94% (active)
same,growth inhibition,[7]; [16],7%
same,growth inhibition,[7]; [17],94% (active)
same,growth inhibition,[7]; at 50.0 µM,93.1% (active)
same,growth inhibition,[8]; at 1.2 µM,15%
same,growth inhibition,[8]; at 3.7 µM,2%
same,growth inhibition,[8]; at 11.0 µM,18%
same,growth inhibition,[8]; at 33.0 µM,9%
same,growth inhibition,[8]; at 100.0 µM,96% (active)
same,growth inhibition,[9]; [16],51%
same,growth inhibition,[9]; [17],98% (active)
same,growth inhibition,[9]; at 50.0 µM,90% (active)
same,growth inhibition,[10]; at 1.2 µM,-16%
same,growth inhibition,[10]; at 3.7 µM,-9%
same,growth inhibition,[10]; [16],52%
same,growth inhibition,[10]; at 11.0 µM,1%
same,growth inhibition,[10]; at 33.0 µM,7%
same,growth inhibition,[10]; [17],95% (active)
same,growth inhibition,[10]; at 50.0 µM,91.6% (active)
same,growth inhibition,[10]; at 100.0 µM,95% (active)
same,growth inhibition,[11]; at 1.2 µM,-25%
same,growth inhibition,[11]; at 3.7 µM,-40%
same,growth inhibition,[11]; at 11.0 µM,-19%
same,growth inhibition,[11]; at 33.0 µM,6%
same,growth inhibition,[11]; at 100.0 µM,94% (active)
same,growth inhibition,[12]; at 1.2 µM,-21%
same,growth inhibition,[12]; at 3.7 µM,-21%
same,growth inhibition,[12]; at 11.0 µM,-17%
same,growth inhibition,[12]; at 33.0 µM,14%
same,growth inhibition,[12]; at 100.0 µM,96% (active)
same,growth inhibition,[13]; at 1.2 µM,-15%
same,growth inhibition,[13]; at 3.7 µM,-20%
same,growth inhibition,[13]; at 11.0 µM,-11%
same,growth inhibition,[13]; at 33.0 µM,6%
same,growth inhibition,[13]; at 100.0 µM,93% (active)
same,growth inhibition,[14]; [16],45%
same,growth inhibition,[14]; [17],55%
same,growth inhibition,[14]; at 50.0 µM,90.4% (active)
same,growth inhibition,[15]; at 1.2 µM,-13%
same,growth inhibition,[15]; at 3.7 µM,-12%
same,growth inhibition,[15]; at 11.0 µM,-18%
same,growth inhibition,[15]; at 33.0 µM,-11%
same,growth inhibition,[15]; at 100.0 µM,94% (active)
